Rows were chosen to be rich in hits. Some 12% of all compounds tested hit in one or more screens of this group.
Sfp PPTase inh = Sfp phosphopantetheinyl transferase inhibition; Q9F4F7; Potency, µM, most hits filed as inhibitors; 310,000 compounds, 3.5% hits; Biochemical Sfp PPTase activity, qHTS; AID 1490;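 further: the enzyme is Sfp with the accession as filed and its product quenches rhodamine fluorescence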
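After 15 min at room temperature with compound, 15 nM Sfp received 5 uM rhodamine-CoA plus 12.5 uM BHQ-2-ybbR (50 mM Hepes pH 7.6, 10 mM MgCl2). Rate came from the fluorescence difference over 30 min, ex 525/em 598 nm.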
JMJD2A Tudor = blocks the human JMJD2A Tudor domain. Potency, µM (highest dose often 114 µM), actives largely listed as inhibitors. AID 504339. AlphaScreen JMJD2A-Tudor / H3K4me3 peptide binding. 390,000 compounds, 4.4% hits; further: nearly all actives have a fitted effect of over 50% in size
HP1b binding inh = blocks HP1-beta chromodomain binding to methylated histone tails; AlphaScreen HP1-beta / biotin-H3K9me3 peptide binding; Potency, µM (top dose mostly 114 µM), most hits filed as inhibitors; 390,000 compounds, 0.56% hits; AID 540317; further: nearly all actives have a fitted effect of over 70% in size
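Compound inhibition of the preformed complex between 50 nM HP1-beta and 50 nM biotinylated H3K9me3 peptide was read by AlphaScreen. Buffer was PBS pH 7.4 with 0.01% Tween-20. Incubations ran 30 min at room temperature, with 10 ug/mL donor/acceptor beads.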
G9a block = blocks human histone lysine methyltransferase G9a; G9a H3K9 monomethylation, AlphaScreen, 2 h; Potency, µM (series often up to 102 µM), usual class: inhibitors; 350,000 compounds, 8.8% hits; AID 504332; further: nearly all actives have a fitted effect of over 75% in size
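Chemiluminescent proximity detection of H3K9 monomethylation, read after 10 min bead incubation in the dark. Reaction: 20 nM G9a, 500 nM biotin-H3K9 peptide, 20 uM SAM cofactor, 2 h, room temperature, following 15 min enzyme-compound preincubation.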
BAZ2B block = inhibitors of human BAZ2B bromodomain. Q9UIF8. AlphaScreen BAZ2B-H3K14Ac peptide displacement. Potency, µM (top dose mostly 114 µM), most hits filed as inhibitors. 360,000 compounds, 4.4% hits; further: nearly all actives have a fitted effect of over 60% in size
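Protein-peptide AlphaScreen: BAZ2B 50 nM, b-H3K14Ac 50 nM, 1x PBS pH 7.4 + 0.01% Tween-20. Preincubation 30 min RT; cpd 30 min RT (top 110 uM); beads 20 min RT, light-protected.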
TDP1 block = inhibitors of human tyrosyl-DNA phosphodiesterase TDP1. Q9NUW8. recombinant TDP1, AlphaScreen DNA substrate cleavage. Potency, µM (series often up to 130 µM), most hits filed as inhibitors. 350,000 compounds, 0.28% hits; further: nearly all actives have a fitted effect of over 40% in size
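Recombinant E. coli-expressed Tdp1 (1 nM) preincubated with compound 15 min at RT, then 5'-biotin/3'-phosphotyrosine-FITC DNA substrate (15 nM) added for 5 min. AlphaScreen beads (10 ug/ml) added, 10 min RT; tyrosine-FITC cleavage read as signal loss.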
Of the large screens only hits and unclear results are named; the others gave an inactive call. The call rests on the fitted dose curve; in most records, active means well fitted curve in the direction sought with a large enough effect; inconclusive means small, poorly fitted or top-dose-only effect, or another doubt; inactive means no such curve, though single readings can be large; an effect the other way counts as inactive or inconclusive.

COC(=O)c1ccccc1NC(=O)COC(=O)c1ccccc1N=Nc1ccc(N(C)C)cc1	JMJD2A Tudor 32µM, HP1b binding inh inconclusive, G9a block 8.9µM, BAZ2B block 8.9µM
COc1cc(CCC(=O)N2CCN(c3ccccc3)CC2)cc(OC)c1OC	none
Cc1ccc(C(OCC(O)CNC(C)c2ccccc2)c2ccccc2)cc1 (centres undefined)	JMJD2A Tudor 1.3µM, HP1b binding inh inconclusive, G9a block 8.9µM, BAZ2B block 40µM
CC(=O)Oc1ccc(-c2cc3ccc(OC(C)=O)cc3oc2=O)cc1	none (no result: Sfp PPTase inh, G9a block, BAZ2B block, TDP1 block)
COc1cc(OC)cc(C(=O)NCc2n[nH]c(=S)n2-c2ccccc2OC)c1	Sfp PPTase inh inconclusive, JMJD2A Tudor 10µM, G9a block 1µM
CCOC(=O)CN1C(=O)C(O)=C(C(C)=O)C1c1ccccc1 (centres undefined)	JMJD2A Tudor inconclusive, BAZ2B block 79.4µM

Screens: PubChem, National Center for Advancing Translational Sciences (NCATS)
